# According to PubChem BioAssay (NCATS):
# Results filed as inconclusive are left out. Activity calls are given as the source filed them. Unless noted, calls come from the whole dose curve; as a rule, active = well fitted curve in either direction with a large enough effect (not every such curve was filed as active); inconclusive = small, poorly fitted or top-dose-only effect, or another doubt; inactive = flat fitted curve, though single readings scatter.
# Legend:
# [1] = target: Lysosomal acid glucosylceramidase (Homo sapiens) (UniProt P04062); assay: Glucocerebrosidase-p2 (AID 348; in the data active = potency below about 10 µM; note: potency is the fitted concentration of half-maximal effect); settings: purified GBA, blue fluorogenic substrate, 40 min
# Outline: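 Compounds titrated from 0.6 nM upwards against 0.2 nM enzyme in pH 5.9 citric acid/KH2PO4, taurocholate, tween-20; blue fluorogenic substrate 80 uM, 40 min room temperature, stopped and read Ex 365/Em 440 for AC50.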
# [2] = AP1 Signaling Pathway (AID 357); settings: ME-180 AP-1-bla reporter, EGF-induced, beta-lactamase ratio, 5 h; at 7.69 µM (top of the series) unless noted;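 note: ME-180 reporter cells stimulated with EGF at its EC50 level; % is set by controls: 0 for no effect and ±100 for the full control effect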
# Outline: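 Cells are seeded overnight, exposed to compound titrations and an EC50 level of EGF for 5 hours at 37 °C, then loaded with CCF4 dye for 2.5 hours. Beta-lactamase activity under the AP-1 element is read as a blue/green ratio.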
# [3] = target: Cytochrome P450 1A2 (Homo sapiens) (UniProt P05177); assay: p450-cyp1a2 (AID 410; calls by dose curve; note: potency is the fitted concentration of half-maximal effect); settings: recombinant CYP1A2, luciferin-ME demethylation, luminescence; series mostly up to 57 µM
# Outline: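 Inhibition was calculated relative to 57 uM furafylline (full inhibition). The reaction used human CYP1A2 at 20nM with Luciferin-ME at its Km, 100uM, driven by an NADPH-regenerating system for 60 min at room temperature.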
# [4] = NFAT Signaling Pathway (AID 444); settings: Jurkat NFAT-bla M1, carbachol, beta-lactamase ratio, 5 h; at 7.69 µM (top of the series) unless noted;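 note: carbachol stimulus at about its EC50 of 1 µM final; % is set by controls: 0 for no effect and ±100 for the full control effect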
# Outline: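 Read-out: CCF4 FRET ratio (460 nm/530 nm) after 1 h RT dye loading, used for %activity and AC50 from titration series. Cells: Jurkat NFAT-β-lactamase/M1 line, treated with compound plus 1 uM carbachol for 5 h, 37 °C.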
# [5] = Stat Signaling Pathway (AID 446); settings: ME-180 SIE beta-lactamase reporter, IL-6 stimulated, 5 h; at 7.69 µM (top of the series) unless noted;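 note: ME-180 cervical cancer cells given 40 pM IL-6 alongside compound; SIE-controlled beta-lactamase reporter measured as 460/530 nm FRET emission ratio; % is set by controls: 0 for no effect and ±100 for the full control effect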
# Outline: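 Reporter line: ME-180 cervical carcinoma, SIE-beta-lactamase. Treatment: compound with 40 pM IL-6, 5 hrs, 37 C, in low-serum OPTI-MEM with 10 mM HEPES pH 7.3. Detection: 460/530 nm fluorescence.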
# [6] = target: Glucocorticoid receptor (Homo sapiens) (UniProt P04150); assay: GR-GFP Redistribution (AID 450;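 active = compounds whose dose series gives a full or clear partial fitted curve of increased nuclear translocation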; note: potency is the fitted concentration of half-maximal effect); settings: U2OS GR-GFP nuclear translocation, laser cytometry, 2 h
# [7] = target: Glucocorticoid receptor (Homo sapiens) (UniProt P04150); assay: GR-EFC Redistribution (AID 451; calls by dose curve; note: potency is the fitted concentration of half-maximal effect); settings: CHO-K1 GR-EFC translocation, beta-gal luminescence, 2 h
# Outline: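 Translocation of GR-ED fusion to nuclear EA restores b-gal, read by luminescence after 1 h room-temperature detection. Engineered CHO-K1 biosensor cells, 1,000/well, exposed 2 h at 37 C to titrations up to 46 uM final.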
# [8] = target: Mitogen-activated protein kinase 10 (Mus musculus) (UniProt Q61831); assay: JNK3 AlphaScreen Assay (AID 530); settings: JNK3 lysate, c-Jun phosphorylation; series mostly up to 57.1 µM;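 note: kinase came from lysate of stimulated human HepG2 cells; signal reports phosphorylation of biotinylated GST-cJun 1-79 at Ser73 with 10 µM ATP; % is set by controls: 0 for no effect and ±100 for the full control effect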
# Outline: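 Room-temperature AlphaScreen kinase assay; pre-activated HepG2 lysate as JNK3 source, biotin-GST-cJun(1-79) substrate, 10 uM ATP, compound 15 min preincubation.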
# [9] = target: 3',5'-cyclic-AMP phosphodiesterase 4B (Homo sapiens) (UniProt Q07343); assay: qHTS Assay for Inhibitors of PDE-IV (AID 607; active = well fitted activation curve with a large enough effect in the main read-out, with a control signal flat, not every such curve was filed as active; note: % of control where 0% means no effect); settings: HEK293 ACTOne CNG channel cells, membrane potential fluorescence; series mostly up to 22.9 µM
# Outline: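 Cell-based read-out of cAMP via a modified cyclic nucleotide-gated channel and membrane potential dye (535/590 nm) in HEK293 cells expressing PDE4 endogenously. Compounds tested up to 22.9 uM final; 100 uM RO 20-1724 reference.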
# [10] = qHTS Assay for Identification of Small Molecule Agonists for Hypoxia Response Element Signaling Pathway (AID 914; active = well fitted activation curve with a large enough effect in the signal ratio, with a control signal flat, not every such curve was filed as active; the % refers to the signal ratio; note: potency is the fitted concentration of half-maximal effect; for activation: % of control where 0% means no effect); settings: ME-180 (cervical carcinoma) HRE-bla reporter, beta-lactamase ratio, CoCl2, 17 h; activation: stronger effect = higher value
# Outline: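 Compounds in a titration series were added to ME-180 reporter cells alongside an EC50 level of CoCl2. After 17 hours, beta-lactamase activity was read as the 460nm/530nm emission ratio of CCF4, giving AC50 values.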
# [11] = qHTS Assay for Lipid Storage Modulators (AID 1519; calls by dose curve); settings: Drosophila S3 cells, BODIPY lipid droplet/cell ratio, laser cytometry, cells loaded with oleic acid; for activity change, negative = inhibition: at 57.5 µM (top of the series)
# Outline: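 Cells seeded at 5,000 per well were treated with compounds over a concentration series and loaded with oleic acid (400 uM, as added). Lipid droplet fluorescence (488 nm excitation, 500-530 nm channel) was read by laser-scanning cytometry and normalized to 20 uM Triacsin C.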
# [12] = target: Dual specificity protein kinase CLK4 (Homo sapiens) (UniProt Q9HAZ1); assay: qHTS Assay for Inhibitors of CDC-like Kinase 4 (ADP-FP Assay) (AID 1795; active = well fitted curve in the direction sought with a large enough effect; an effect the other way counts as inactive or inconclusive;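 note: recombinant human CLK4 phosphorylating RS repeat peptide at 1 µM ATP; % is set by controls: 0 for no effect and ±100 for the full control effect; nearly all actives have a fitted effect of over 60% in size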); settings: Transcreener ADP fluorescence polarization; series mostly up to 50 µM
# Outline: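 Clk4 6.25 nM; RS peptide 100 uM; ATP 1 uM; 25 mM Tris pH 7.5, 10 mM MgCl2; 1 h reaction. ADP detected via antibody/orange tracer FP displacement; TG003 positive control.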
# [13] = target: Ubiquitin carboxyl-terminal hydrolase 1 (Homo sapiens) (UniProt O94782); assay: Inhibitors of USP1/UAF1: Pilot qHTS (AID 504865; active = well fitted curve in the direction sought with a large enough effect; an effect the other way counts as inactive or inconclusive;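 note: rhodamine fluorescence freed from ubiquitin-rhodamine substrate followed over time; top concentration of the series differs between compounds; % is set by controls: 0 for no effect and ±100 for the full control effect; nearly all actives have a fitted effect of over 35% in size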); settings: purified USP1/UAF1, Ub-rhodamine cleavage fluorescence; series mostly up to 54.9 µM
# Outline: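 In 50mM HEPES pH 7.8 containing 0.5mM EDTA, 1mM TCEP, 0.1 mg/ml BSA and 0.01% Tween-20, 1nM USP1/UAF1 is exposed to compound for 15 min, then Ub-Rho (150nM final) is added and fluorescence is read over time.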
# [14] = Primary qHTS for small molecule stabilizers of the endoplasmic reticulum resident proteome: Secreted ER Calcium Modulated Protein (SERCaMP) assay (AID 1508630; active = well fitted curve in the direction sought with a large enough effect; an effect the other way counts as inactive or inconclusive; note: % is set by controls: 0 for no effect and ±100 for the full control effect); settings: SH-SY5Y GLuc-SERCaMP (Gaussia luciferase released on ER calcium loss) secretion, thapsigargin, luminescence; series mostly up to 38.4 µM
# Outline: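 GLuc-SERCaMP-expressing SH-SY5Y cells, pretreated 16 h with compound, are challenged with thapsigargin to empty ER calcium stores; after 4 h, coelenterazine is added directly to the medium and luminescence is imaged.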
# [15] = measured here: cell count channel max response
# [16] = measured here: lipid channel max response
# Sequence of 3',5'-cyclic-AMP phosphodiesterase 4B (Homo sapiens) (Q07343 whole entry, looked up): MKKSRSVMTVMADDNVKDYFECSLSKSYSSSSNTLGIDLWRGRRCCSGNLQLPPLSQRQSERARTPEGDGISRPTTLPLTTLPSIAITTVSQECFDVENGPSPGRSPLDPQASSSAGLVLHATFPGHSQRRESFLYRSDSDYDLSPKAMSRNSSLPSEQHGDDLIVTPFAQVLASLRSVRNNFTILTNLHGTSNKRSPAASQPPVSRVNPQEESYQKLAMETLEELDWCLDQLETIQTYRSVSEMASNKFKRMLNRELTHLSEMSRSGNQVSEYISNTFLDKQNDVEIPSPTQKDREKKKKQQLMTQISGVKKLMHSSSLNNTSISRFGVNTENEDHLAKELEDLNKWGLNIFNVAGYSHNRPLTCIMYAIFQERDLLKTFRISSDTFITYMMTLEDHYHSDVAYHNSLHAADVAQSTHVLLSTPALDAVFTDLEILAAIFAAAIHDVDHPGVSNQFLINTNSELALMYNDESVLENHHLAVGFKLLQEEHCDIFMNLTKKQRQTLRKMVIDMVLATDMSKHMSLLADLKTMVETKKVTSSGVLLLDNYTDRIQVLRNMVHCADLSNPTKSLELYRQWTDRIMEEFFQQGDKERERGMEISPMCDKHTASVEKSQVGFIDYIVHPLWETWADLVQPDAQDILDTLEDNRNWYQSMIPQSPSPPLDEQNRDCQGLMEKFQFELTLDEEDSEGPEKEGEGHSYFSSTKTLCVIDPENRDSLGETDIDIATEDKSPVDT
# Sequence of Glucocorticoid receptor (Homo sapiens) (P04150 whole entry, looked up, the tested form may be a part): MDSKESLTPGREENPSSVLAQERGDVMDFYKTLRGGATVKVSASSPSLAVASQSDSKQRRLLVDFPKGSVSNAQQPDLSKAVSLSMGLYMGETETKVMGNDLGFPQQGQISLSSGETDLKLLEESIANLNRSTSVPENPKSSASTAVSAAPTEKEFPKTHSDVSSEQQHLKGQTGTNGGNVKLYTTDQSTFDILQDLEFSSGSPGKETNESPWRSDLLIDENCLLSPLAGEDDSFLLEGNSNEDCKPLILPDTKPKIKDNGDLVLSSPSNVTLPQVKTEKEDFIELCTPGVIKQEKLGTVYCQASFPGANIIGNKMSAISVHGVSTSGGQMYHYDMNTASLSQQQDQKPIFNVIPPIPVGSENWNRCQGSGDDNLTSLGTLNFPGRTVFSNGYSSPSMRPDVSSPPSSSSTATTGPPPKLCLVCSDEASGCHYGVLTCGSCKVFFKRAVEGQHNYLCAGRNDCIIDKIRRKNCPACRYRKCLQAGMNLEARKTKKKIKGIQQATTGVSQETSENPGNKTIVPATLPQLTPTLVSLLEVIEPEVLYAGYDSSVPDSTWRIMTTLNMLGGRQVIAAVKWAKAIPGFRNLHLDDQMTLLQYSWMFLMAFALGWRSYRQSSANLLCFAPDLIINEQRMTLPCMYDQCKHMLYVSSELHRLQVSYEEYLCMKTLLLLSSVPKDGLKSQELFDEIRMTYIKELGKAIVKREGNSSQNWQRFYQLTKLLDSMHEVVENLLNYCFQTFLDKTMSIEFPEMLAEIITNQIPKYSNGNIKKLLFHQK
# Sequence of Ubiquitin carboxyl-terminal hydrolase 1 (Homo sapiens) (O94782 whole entry, looked up): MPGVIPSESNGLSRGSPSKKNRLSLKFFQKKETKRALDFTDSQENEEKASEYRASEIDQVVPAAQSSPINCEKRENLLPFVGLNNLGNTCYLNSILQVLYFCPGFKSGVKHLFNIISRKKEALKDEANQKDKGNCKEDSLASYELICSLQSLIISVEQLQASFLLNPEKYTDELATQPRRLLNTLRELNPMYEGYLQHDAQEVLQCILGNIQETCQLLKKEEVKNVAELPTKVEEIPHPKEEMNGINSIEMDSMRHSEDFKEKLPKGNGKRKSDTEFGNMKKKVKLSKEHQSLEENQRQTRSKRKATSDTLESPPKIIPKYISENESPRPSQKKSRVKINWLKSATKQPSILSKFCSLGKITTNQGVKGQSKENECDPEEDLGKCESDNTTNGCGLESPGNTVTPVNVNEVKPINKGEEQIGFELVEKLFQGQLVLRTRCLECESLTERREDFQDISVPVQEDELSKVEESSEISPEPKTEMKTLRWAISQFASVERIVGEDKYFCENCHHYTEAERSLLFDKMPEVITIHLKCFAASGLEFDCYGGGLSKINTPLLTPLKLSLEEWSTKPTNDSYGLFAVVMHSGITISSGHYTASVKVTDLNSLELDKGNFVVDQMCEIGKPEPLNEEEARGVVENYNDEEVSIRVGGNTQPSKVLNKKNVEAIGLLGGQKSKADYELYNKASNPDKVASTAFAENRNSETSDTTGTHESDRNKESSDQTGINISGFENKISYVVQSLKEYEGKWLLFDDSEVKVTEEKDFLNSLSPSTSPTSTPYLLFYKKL
# Sequence of Dual specificity protein kinase CLK4 (Homo sapiens) (Q9HAZ1 whole entry, looked up): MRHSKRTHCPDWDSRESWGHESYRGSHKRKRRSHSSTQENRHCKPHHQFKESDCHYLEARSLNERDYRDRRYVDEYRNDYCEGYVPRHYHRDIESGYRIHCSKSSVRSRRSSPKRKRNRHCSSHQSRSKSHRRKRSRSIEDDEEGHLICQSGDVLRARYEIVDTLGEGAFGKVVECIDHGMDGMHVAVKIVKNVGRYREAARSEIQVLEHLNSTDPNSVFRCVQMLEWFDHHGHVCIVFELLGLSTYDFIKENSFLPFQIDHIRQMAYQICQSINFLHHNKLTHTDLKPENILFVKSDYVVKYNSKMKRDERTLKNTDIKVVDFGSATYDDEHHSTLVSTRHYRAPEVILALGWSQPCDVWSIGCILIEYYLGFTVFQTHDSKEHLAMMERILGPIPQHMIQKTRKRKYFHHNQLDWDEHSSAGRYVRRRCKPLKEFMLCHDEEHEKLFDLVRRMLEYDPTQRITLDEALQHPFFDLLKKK
# Sequence of Lysosomal acid glucosylceramidase (Homo sapiens) (P04062 whole entry, looked up): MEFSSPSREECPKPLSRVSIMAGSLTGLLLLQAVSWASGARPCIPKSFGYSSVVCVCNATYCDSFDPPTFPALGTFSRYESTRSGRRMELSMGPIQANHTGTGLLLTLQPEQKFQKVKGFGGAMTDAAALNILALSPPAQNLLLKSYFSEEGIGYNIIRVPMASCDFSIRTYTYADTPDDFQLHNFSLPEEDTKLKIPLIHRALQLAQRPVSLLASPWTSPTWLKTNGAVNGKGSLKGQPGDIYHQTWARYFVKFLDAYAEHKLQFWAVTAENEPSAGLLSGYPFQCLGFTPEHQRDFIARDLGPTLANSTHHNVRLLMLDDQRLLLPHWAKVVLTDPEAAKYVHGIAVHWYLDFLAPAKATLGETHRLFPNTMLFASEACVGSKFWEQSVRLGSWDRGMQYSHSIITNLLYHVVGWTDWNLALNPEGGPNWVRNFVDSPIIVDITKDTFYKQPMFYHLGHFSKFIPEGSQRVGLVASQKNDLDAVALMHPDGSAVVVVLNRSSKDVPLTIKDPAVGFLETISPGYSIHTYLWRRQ
# Sequence of Cytochrome P450 1A2 (Homo sapiens) (P05177 whole entry, looked up): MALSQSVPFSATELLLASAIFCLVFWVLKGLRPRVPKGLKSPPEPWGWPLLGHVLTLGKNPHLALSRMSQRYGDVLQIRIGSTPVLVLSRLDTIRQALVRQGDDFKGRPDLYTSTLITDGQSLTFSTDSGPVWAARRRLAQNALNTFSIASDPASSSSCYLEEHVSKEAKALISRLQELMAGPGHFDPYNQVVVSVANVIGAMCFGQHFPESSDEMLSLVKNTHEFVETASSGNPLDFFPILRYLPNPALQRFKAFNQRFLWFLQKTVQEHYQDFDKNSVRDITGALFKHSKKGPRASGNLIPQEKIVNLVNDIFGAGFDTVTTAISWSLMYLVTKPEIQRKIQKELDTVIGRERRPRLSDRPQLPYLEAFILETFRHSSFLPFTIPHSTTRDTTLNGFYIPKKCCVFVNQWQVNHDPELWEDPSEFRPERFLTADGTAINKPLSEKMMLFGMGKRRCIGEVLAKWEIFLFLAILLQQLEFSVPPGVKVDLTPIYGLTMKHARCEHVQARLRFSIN
Compound,Potency [1],"activity change, negative = inhibition [2]",Potency [3],"activity change, negative = inhibition [4]","activity, negative = inhibition [5]",Potency [6],Potency [7],outcome [8],Potency [9],Potency [10],"activity change, negative = inhibition [11]","max response [11, 15] [%]","max response [11, 16] [%]",Potency [12],Potency [13],Potency [14],activation [10]
CNc1cc(-c2c(C)noc2C)ncn1,> 11.4 µM (inactive),25.4% (inactive),5.01 µM (active),3.01% (inactive),27.1% (inactive),> 46 µM (inactive),> 46 µM (inactive),inactive,inactive,3.16 µM (active),4.96% (inactive),25.8,27.2,inactive,inactive,inactive,
CN(C)c1ncc2ncc(=O)n(C[C@H]3CCCO3)c2n1,,-16.4% (inactive),,-6.33% (inactive),-10.5% (inactive),,> 46 µM (inactive),inactive,inactive,,5.33% (inactive),-7.9,-4.59,inactive,inactive,inactive,
CN(C)c1ncc2ncc(=O)n(C3CC3)c2n1,> 11.4 µM (inactive),0.558% (inactive),3.16 µM (active),-1.2% (inactive),-11.1% (inactive),> 9.22 µM (inactive),,inactive,inactive,,7.21% (inactive),15.8,22.4,inactive,inactive,inactive,
O=c1cnc2cnc(N3CCOCC3)nc2n1C1CC1,> 11.4 µM (inactive),18.1% (inactive),6.31 µM (active),-1.07% (inactive),-6.14% (inactive),> 9.22 µM (inactive),> 46 µM (inactive),inactive,inactive,,1.43% (inactive),8.4,8.8,inactive,inactive,inactive,
CN(C)C(=O)c1ccc(-c2ccc3ncnc(N4CCC(C(=O)O)CC4)c3c2)cc1,> 11.4 µM (inactive),0.539% (inactive),,7.54% (inactive),-4.54% (inactive),> 46 µM (inactive),> 46 µM (inactive),inactive,inactive,,3.56% (inactive),20.3,23.2,inactive,inactive,inactive,-0.026% (inactive)
CN(C)Cc1ccccc1-c1cncnc1Nc1ccncc1,> 11.4 µM (inactive),-25.5% (inactive),,10.2% (inactive),5.07% (inactive),> 46 µM (inactive),> 46 µM (inactive),inactive,inactive,,4.9% (inactive),13.6,17.6,inactive,inactive,inactive,
COc1ccc(CNc2cc(-c3cccc(C#N)c3)ncn2)c(OC)c1,> 11.4 µM (inactive),-14.7% (inactive),,,-2.42% (inactive),> 46 µM (inactive),> 46 µM (inactive),inactive,,,7.91% (inactive),18.5,23.9,inactive,inactive,inactive,
